# PMC12136788
# Positions count from the first letter of the chain named. Whole data set: some 24,000 sequences, median “enrichment r” near 0.99, cut for the highest 2% near 3.7. This excerpt belongs to a sample that is enriched for the highest values.
# T1: UNK ZnF1-3 (human, UniProt Q9C0B0 31-174)
# T1 sequence: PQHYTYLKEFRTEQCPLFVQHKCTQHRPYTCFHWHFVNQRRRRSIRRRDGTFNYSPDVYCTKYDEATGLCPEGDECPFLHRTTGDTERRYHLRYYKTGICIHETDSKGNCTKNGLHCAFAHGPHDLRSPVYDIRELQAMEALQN
# B1: 76906679_76906799_897_3pUTR_ENSMUSG00000022010_ENSMUST00000022587|mouse|control|control (ssRNA)
# RNA: GGGAGUUCUACAGUCCGACGAUCUGGGGAGGGUUGAAAAGGCACAGAGCUCCUCGGGGUCAAUUAAACCAUUCCUCAGACAUCUGCCACGUUGCACAGGGCACAUCCCUGCUCACUCUCUGAUUAACCUUUAAUUCACUCAACCAACAGAGGAUUGAGCAUCA
# B2: 129354385_129360783_1558_CDS_ENSG00000056277_ENST00000370978|human|control|control (ssRNA)
# RNA: GGGAGUUCUACAGUCCGACGAUCAUGUUCAGCUUUCUCCUUGCUGGUCAAAAAUUGUAGUCUGCAUUUUGGGCAACGAUGAACUCCUUUUUUCUGAUGCUUCAUGUAAUGAUUCAUGUAGGGGGUUGCCAUUUUACUAACUUUCAACAGAGGAUUGAGCAUCA
# B3: chr2:219525992:219525993:+_ENSG00000074582_ENST00000359273|hu_mus|FALSE|FALSE (ssRNA)
# RNA: GGGAGUUCUACAGUCCGACGAUCGAUCCAUUUUCCCUGAUACCAAAUGAAGUGGUUUCCAGGGCUGGGGAUAAAUUCAAACUUGGUGGAGAUCCGGCCACUUUCAUGCUGAAGGUAUGAGGUUUCAACACUGAGGUGCUGAGUCAACAGAGGAUUGAGCAUCA
# B4: 156047189_156047309_678_CDS_ENSG00000254726_ENST00000532414|human|control|control (ssRNA)
# RNA: GGGAGUUCUACAGUCCGACGAUCGAUGGUUGCCCCUUUGGGGCCCACCACCAGCCCCACCACGCGGUAGGGCACCCGCACACGGAUGGUCACCUGGCCGGGCAGAGCAGGAGCCACACCAAAGGCGGCGCCUGACUUGUUGCGCAACAGAGGAUUGAGCAUCA
# B5: 107436344_107436464_280_CDS_ENSMUSG00000020721_ENSMUST00000106746|mouse|control|control (ssRNA)
# RNA: GGGAGUUCUACAGUCCGACGAUCGGCAAUUCUGUAAAGAAGACUCUCAAUUUUGAUGCGCUCAACCUCCACCGGGCACGGCCCUGUGAAGUCUGCCAUGGAGUACUGGCCAAGAGAGAGCAGGGCGUCGGUGCAGUGCUGGAGCAACAGAGGAUUGAGCAUCA
# B6: 139370288_139370408_1793_CDS_ENSG00000148396_ENST00000313050|human|control|control (ssRNA)
# RNA: GGGAGUUCUACAGUCCGACGAUCGGUUGAGGGCUGGGACACGCUGCCACGGUAAUUCUGGCUCACAGUGGUCUCGUCUGUUUCACCUCCUACGGGAGAAGAAUCGAUUUGCUUAAAAAAACUACCUGAAGCUUCAUCCUCGGGCAACAGAGGAUUGAGCAUCA
# B7: 15271559_15271679_6895_CDS_ENSG00000074181_ENST00000263388|human|control|control (ssRNA)
# RNA: GGGAGUUCUACAGUCCGACGAUCGGGAAGUGGCUGGGCAGGCAGUGCCCCAGUGGUGGUGGCCAUGGCCCCAGUGGCAGUGGCUGGGCUAGGCGUGGAUUCGGACCAGUCUGAGAGGGAGGGAGGUGAGGGGCUGGCCCAGUGCAACAGAGGAUUGAGCAUCA
# B8: 129698844_129698964_1004_3pUTR_ENSMUSG00000026349_ENSMUST00000027587|mouse|control|control (ssRNA)
# RNA: GGGAGUUCUACAGUCCGACGAUCCUGCUAGCACUGAUAAAUUAUCAGAUGCACGGCUAUCUUGAACAGAAGUACUUCCUGAAUUUAGAGGUAUUGGAGCAGGGAACGUUGAUGUUGAUGGUUUCUGAAAGCUUGGGUUGGCAGCAACAGAGGAUUGAGCAUCA
# B9: chr1:184247048:184247049:-_ENSMUSG00000047539_ENSMUST00000051431|mus_mus|FALSE|FALSE (ssRNA)
# RNA: GGGAGUUCUACAGUCCGACGAUCCUGGAGCUAGAGCCAUAUUCCAAUCUACUUCCUAUUCCGAAGUCGUUUGGAUUUCCUAAGAGAGUCUAUGGCUUCCGUUGCCUUCCGUCGUUUCCGAGGGGACUCCUCACUCUGCCCAGACAACAGAGGAUUGAGCAUCA
# B10: chr11:20101544:20101545:+_ENSMUSG00000020149_ENSMUST00000020358|mus_hu|FALSE|FALSE (ssRNA)
# RNA: GGGAGUUCUACAGUCCGACGAUCUGCCGCAGCCGCCGCCCUGACUCUCCGCGCCACGGGUAAUCGAAAGAAAGGAAUGAGAUAGGCUGUUCCGGGAGAGCAAACGUCUUCCCCUACUCCGUCCCCUAGAACACAAUCAGCAGCCAACAGAGGAUUGAGCAUCA
# B11: chr17:56552419:56552420:-_ENSMUSG00000013236_ENSMUST00000086828|mus_mus|mus_mus_mus_hu_False|68_68 (ssRNA)
# RNA: GGGAGUUCUACAGUCCGACGAUCAAAAAAUACACUAUUUAAAAAAAAUGAAAUGUCACGGGAUACAAAAAAAUAUAGAGUUUUAAAAGAAAGCUGGAUUCUGGUCCCAGCCCAGUGUCCCCAGGCUGCAGAGCGGGGAGGAGCCAACAGAGGAUUGAGCAUCA
# B12: chr15:76910149:76910150:-_ENSMUSG00000033565_ENSMUST00000166610|mus_mus|FALSE|FALSE (ssRNA)
# RNA: GGGAGUUCUACAGUCCGACGAUCAAUGCUGACGGAGGGAAGUCAUGUCUCUUAGGGGAAAGGAUCAGCUCAUCACUCGCUAUAUAACGCAGCCAAACGGGCUGCCCAACAAGCACGCACACAAGAAAUACUGUUAACAGAAAACAACAGAGGAUUGAGCAUCA
# B13: chr17:56552419:56552420:-_ENSMUSG00000013236_ENSMUST00000086828|mus_mus|mus_mus_mus_hu_False|18_68 (ssRNA)
# RNA: B11 RNA with U117G, C119A, C120G, C121G, A122C, G123A, C125G, U126G
# B14: chr17:56552419:56552420:-_ENSMUSG00000013236_ENSMUST00000086828|mus_mus|mus_mus_mus_hu_False|58_68 (ssRNA)
# RNA: B11 RNA with G77C, G79C, U81A
# B15: chr6:38652254:38652255:-_ENSG00000124767_ENST00000373365|hu_hu|hu_hu_hu_mus_False|58_98 (ssRNA)
# RNA: GGGAGUUCUACAGUCCGACGAUCCGAGAACUUCAUAAUGGGAAAAUCAAGCUUCUGCAGGAGGGUCAGUCCAAGAACUCUAGUAUAAAAAUCCAGGGACUUCUUAGGAUCCUUAAUUCUUAGCAUCGUUUGCUGCAGUAGAAACAACAGAGGAUUGAGCAUCA
# B16: chr15:37385894:37385895:-_ENSG00000134138_ENST00000382766|hu_mus|motif|central (ssRNA)
# RNA: GGGAGUUCUACAGUCCGACGAUCGCUUCCAUCUCUCUCAUCAAUCACGAGGUCAAUGGGCAUUUUUCCCUUCAAACAGCGGAUGUACCGGUGGCAGAAGUUAUCACAUAGUUCGUGGACCUUUUCUAACUCCAGAAGAUGAAACAACAGAGGAUUGAGCAUCA
# B17: chr8:29959424:29959425:+_ENSG00000104660_ENST00000321250|hu_hu|FALSE|FALSE (ssRNA)
# RNA: GGGAGUUCUACAGUCCGACGAUCGAAGGGCACAUCCAAGCAUCAAAAACAUCAGUCCGAUUGCUCCUCCAAAGGACAAACUAAUCAAAGCUUUGAUGCCUGCCAUGGCGGUGACGUCGCUCCUGGCUCCACGACCCGAGGCGGCAACAGAGGAUUGAGCAUCA
# B18: chr13:13598695:13598696:+_ENSMUSG00000005397_ENSMUST00000005532|mus_hu|FALSE|FALSE (ssRNA)
# RNA: GGGAGUUCUACAGUCCGACGAUCCACCAAGUCAGUCUCAAAGAGCACCCGGCGCUGCGUGCCGUCCAGCUUCGCCACUUCUAUUCGAUCCAGGUUAGAGUCUGUCCAGAAGAUGUUGCGGCCAAGGUGAUCAACAGCGAUACCCAACAGAGGAUUGAGCAUCA
# B19: chrX:73036348:73036349:-_ENSMUSG00000016382_ENSMUST00000114059|mus_mus|FALSE|FALSE (ssRNA)
# RNA: GGGAGUUCUACAGUCCGACGAUCUGCGUACUUGGCGUUAUUGUGCUUGUCAUCUUCUGUUAGAUUCCCACUCUUCACAAGGUCAUAGUUAAUGCAGCCUGGUUGGAUGGCGUCAAUUAAAUCCACAACCGCCAAACUGGAGCUCAACAGAGGAUUGAGCAUCA
# B20: 70939002_70942968_1374_3pUTR_ENSMUSG00000034761_ENSMUST00000110570|mouse|control|control (ssRNA)
# RNA: GGGAGUUCUACAGUCCGACGAUCGCUCCGCUCUGGAAUUCCUGUUUGUUGAUCUAAUGGUAUGACGAAUGAUUGCGUGGGGCUCCAAGUCGUCCUCAUCGCCCUCACUGUAGGGAGCAUGGUUGUCCGGAUUGCUCACCUUGUCAACAGAGGAUUGAGCAUCA
# B21: chr8:133807003:133807004:+_ENSG00000129292_ENST00000220847|hu_mus|FALSE|FALSE (ssRNA)
# RNA: GGGAGUUCUACAGUCCGACGAUCUUUGUUAAUUGCUUCAAUCUUGGCAGGGUAAUAGCGACAGUCUGUCCAACGAGCCAGUACUUCUUCUCCAGCUUUAAAAUCAAAGAGCUCUUCCUCAUCCUUUAGCCCUUCUUUCCUUAGCAACAGAGGAUUGAGCAUCA
# B22: chr2:49628351:49628352:+_ENSMUSG00000026764_ENSMUST00000028102|mus_hu|FALSE|FALSE (ssRNA)
# RNA: GGGAGUUCUACAGUCCGACGAUCACCGCAAAUAAUGGUAGAGCAGGUAUAUUGGGCUGGCACUGAUAACAAAAUUAAAGAAUGAAAAAAAUUUAAACAAAUGCAAAAUUGCCAUCUUCACAAAAUAAAUACUUCAAUAGAAUUCAACAGAGGAUUGAGCAUCA
# B23: chrX:35959125:35959126:+_ENSMUSG00000000355_ENSMUST00000000365|mus_mus|FALSE|FALSE (ssRNA)
# RNA: GGGAGUUCUACAGUCCGACGAUCAUUUGCUCCACUGAGUACAAAUUUGAUGGCUCCUUUAUCAACCUGCUGAUGUGGCAAGAUAAAAGGAUAUUUAUGAAGUAAUCUUAAAGUUGGAUAAAAAGGCCCUUCUCUUUGUCUAAACAACAGAGGAUUGAGCAUCA
# B24: chr2:5814250:5814251:-_ENSMUSG00000025816_ENSMUST00000102981|mus_hu|mus_mus_mus_hu_True|68_108 (ssRNA)
# RNA: GGGAGUUCUACAGUCCGACGAUCUUCCUUUCAGGCUUCUGAAUUUCUGGUAGAACUGCACAGAAUGGUUUAAUAACUUCUAAAAAUUUGAUGCCCAUGGCUGCUGCUGGGGAGGCCCAGGGGGAAACCGCGGCCUCGGCGCUGCAACAGAGGAUUGAGCAUCA
# B25: chr9:37357388:37357389:+_ENSG00000147905_ENST00000336755|hu_hu|FALSE|FALSE (ssRNA)
# RNA: GGGAGUUCUACAGUCCGACGAUCUUGGACACAGAGAAUUGAGAUCUCCAUGGAUAUUCAGUAACUCUAGGAAUGGCUGAAAUUAAAAAAACAAAACCAAAAACUCACUUUAUUUAAUCAUAGAUAAUAAACACAGUGCCAGAACAACAGAGGAUUGAGCAUCA
# B26: 49527313_49535755_592_CDS_ENSMUSG00000026764_ENSMUST00000028102|mouse|control|control (ssRNA)
# RNA: GGGAGUUCUACAGUCCGACGAUCCAUGGUAUGAGUUUUUCCUGAUGAAGUCUGCCCAUAUGCAAAAAUUGUUCCAUUAUAACCCUCAAGGACAUCUUUGACAAUCUGCUUUGCACAGGCAUUGUAGACCUGCUCCUGGGUUGUCAACAGAGGAUUGAGCAUCA
# B27: chr2:49628383:49628384:+_ENSMUSG00000026764_ENSMUST00000028102|mus_hu|FALSE|FALSE (ssRNA)
# RNA: GGGAGUUCUACAGUCCGACGAUCAUAAGCUUUGCAAAACCUGCCCCACAAGGACCCUUUUAUCAGACCGCAAAUAAUGGUAGAGCAGGUAUAUUGGGCUGGCACUGAUAACAAAAUUAAAGAAUGAAAAAAAUUUAAACAAAUCAACAGAGGAUUGAGCAUCA
# Target: T1, UNK ZnF1-3
# Assay: nsRBNS (natural sequence RNA bind-n-seq); RBNS binding buffer (assumed for nsRBNS): 25 mM Tris pH 7.5, 150 mM KCl, 3 mM MgCl2, 0.01% Triton X-100, 500 ug/ml BSA, 20 U/ml SUPERase-In, 4 C; UNK is unkempt and MSI1 is Musashi-1; names of the RNAs are library labels; protein concentration not given here; high values mean tight binding
row,Binder,binding signal [enrichment R]
1,B1,1.14
2,B2,0.531
3,B3,0.804
4,B4,0.73
5,B5,0.894
6,B6,0.768
7,B7,2.43
8,B8,1.96
9,B9,0.688
10,B10,1.67
11,B11,7.63
12,B12,1.79
13,B13,7.03
14,B14,11.3
15,B15,1.47
16,B16,0.878
17,B17,1.29
18,B18,1.36
19,B19,0.875
20,B20,0.565
21,B21,0.906
22,B22,4.72
23,B23,0.981
24,B24,1.48
25,B25,1.15
26,B26,0.621
27,B27,10
